High-throughput results deposited in PubChem by National Center for Advancing Translational Sciences (NCATS).
Six1-Eya2 blk: qHTS Assay for Inhibitors of the Six1/Eya2 Interaction | activity change, % (test concentration not listed) | AID 651725, 2012 | Homeobox protein SIX1 (Homo sapiens) + Protein phosphatase EYA2 (Homo sapiens), … | AlphaScreen GST-Six1/His-Eya2 binding, biochemical; hits give low values | actives 0.56% (n = 360,000); further: on the % scale 0 is the no-effect control and ±100 the full control effect
Target sequence (O00167 whole entry, looked up): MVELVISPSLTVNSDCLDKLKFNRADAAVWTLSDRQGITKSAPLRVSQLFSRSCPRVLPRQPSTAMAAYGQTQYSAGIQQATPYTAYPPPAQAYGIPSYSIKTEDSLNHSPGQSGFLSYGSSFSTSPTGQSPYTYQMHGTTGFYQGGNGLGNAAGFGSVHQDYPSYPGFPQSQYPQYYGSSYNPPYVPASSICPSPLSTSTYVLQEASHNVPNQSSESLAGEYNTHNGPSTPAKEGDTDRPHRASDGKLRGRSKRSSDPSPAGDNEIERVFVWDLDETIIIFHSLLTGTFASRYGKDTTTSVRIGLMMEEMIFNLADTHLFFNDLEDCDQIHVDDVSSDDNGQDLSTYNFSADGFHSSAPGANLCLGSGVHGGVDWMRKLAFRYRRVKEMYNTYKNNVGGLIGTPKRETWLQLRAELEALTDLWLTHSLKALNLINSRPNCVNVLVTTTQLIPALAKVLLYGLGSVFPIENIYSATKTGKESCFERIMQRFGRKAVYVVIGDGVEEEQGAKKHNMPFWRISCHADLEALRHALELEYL
Target sequence (Q15475 whole entry, looked up): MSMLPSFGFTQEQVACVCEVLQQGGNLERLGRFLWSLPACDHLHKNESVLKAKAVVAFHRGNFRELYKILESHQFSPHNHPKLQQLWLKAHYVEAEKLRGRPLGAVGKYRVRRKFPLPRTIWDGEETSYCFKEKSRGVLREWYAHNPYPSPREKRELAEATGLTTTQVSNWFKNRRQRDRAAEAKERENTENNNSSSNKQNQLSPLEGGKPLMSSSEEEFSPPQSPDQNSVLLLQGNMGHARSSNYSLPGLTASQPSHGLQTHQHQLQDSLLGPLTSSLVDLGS
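Six1/Eya2 binding was read as AlphaScreen signal after compounds were pinned into GST-Six1 plus His-tagged Eya2 (5X stock 250/500 nM) in pH 8.0 Tris/NaCl/TCEP buffer, beads added, then incubated 1 h, 37 C, dark.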
Eya2 phos inh: qHTS Assay for Inhibitors of the Phosphatase Activity of Eya2. Protein phosphatase EYA2 (Homo sapiens), O00167. recombinant Eya2, OMFP fluorescence dephosphorylation (OMFP is methylfluorescein phosphate). Potency, µM (titrated, usually from 76.9 µM), for the others: top-dose activity, negative = inhibition, most hits filed as inhibitors. actives 0.006% (n = 330,000); active means well fitted curve in the direction sought with a large enough effect; inconclusive means small, poorly fitted or top-dose-only effect, or another doubt; inactive means no such curve, though single readings can be large; an effect the other way counts as inactive or inconclusive; further: potency means the concentration at half of the fitted maximal effect; on the % scale 0 is the no-effect control and ±100 the full control effect
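Eya2 (0.2 uM) preincubated 10 min at ambient with compound, then OMFP substrate added at 50 uM; 10 min reaction in 50 mM HEPES pH 7.5, 50 mM NaCl, 5 uM MgCl2, 0.05% BSA, 1 mM DTT. Fluorescence read at Ex 485/Em 525 nm.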
GRP78 ERSR act: qHTS for Inducers of the Endoplasmic Reticulum Stress Response (ERSR) in Human Glioma: qHTS; U87-MG GRP78 promoter luciferase reporter, 16 h; Potency, µM, without a hit: at the highest dose activation, usual class: activators; actives 0.02% (n = 420,000); AID 602332, 2012; active means well fitted curve in the direction sought with a large enough effect; inconclusive means small, poorly fitted or top-dose-only effect, or another doubt; inactive means no such curve, though single readings can be large; an effect the other way counts as inactive or inconclusive; further: potency means the concentration at half of the fitted maximal effect; series mostly up to about 76 µM; % of control where 0% means no effect; nearly all actives have a fitted effect of over 35% in size
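ERSR induction read as luciferase luminescence (Bright-Glo, 10 min at room temperature) in stably transfected human U87-MG glioma cells exposed to compounds for 16 h, using GRP78 as sensor.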
CtBP-E1A blk: qHTS Assay for Inhibitors of the CtBP/E1A Interaction | AID 651724, 2012 | activity change, % (concentration not given with the values) | actives 0.49% (n = 340,000) | AlphaScreen GST-E1A/His-CtBP binding, 1536-well; hits give low values; further: on the % scale 0 is the no-effect control and ±100 the full control effect
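AlphaScreen with 125 nM GST-E1A and 125 nM His-CtBP (5X stocks) in Tris pH 8.0, 300 mM NaCl, BSA, Tween 20, TCEP. Compounds preincubated 2 h at 37 deg C, then glutathione donor/nickel acceptor beads added for 1 h at 37 deg C in dark.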
The depositor's hits bear a star. Most compounds without a hit are left out; they make up all but 0.58% or so of the library. Unless noted, no stated cut-off is given here; in the data, active means activity change below about -65%; inconclusive means mostly about -30% to -63%; inactive means weaker than that.

O=C(N/N=C/c1c(O)n(Cc2ccccc2)c(=O)[nH]c1=O)c1ccncc1 was read as Six1-Eya2 blk -71.8*, Eya2 phos inh -9.3%, GRP78 ERSR act -4.7% and CtBP-E1A blk inconclusive.
`CN1CC[C@]23c4c5ccc(O)c4OC2C(O)CCC3[C@H]1C5` (some centres undefined) gave GRP78 ERSR act -1.3%.
O=c1[nH]c(O)c(N=Nc2cc([N+](=O)[O-])ccc2O)c(=O)[nH]1 was read as Six1-Eya2 blk -78.1*, Eya2 phos inh -1.9%, GRP78 ERSR act -4.0% and CtBP-E1A blk inconclusive.
Screening O=C(N/N=C/c1c(O)n(-c2ccccc2)c(=S)[nH]c1=O)c1ccccc1 returned Six1-Eya2 blk -92.0*, Eya2 phos inh -1.7%, GRP78 ERSR act -5.3% and CtBP-E1A blk -89.1*.
For Cc1c(N=Nc2c(O)[nH]c(=O)[nH]c2=O)c(=O)n(-c2ccccc2)n1C the results were Six1-Eya2 blk -91.2*, Eya2 phos inh -2.0% and GRP78 ERSR act 0.2%.
O=C(N/N=C/c1c(O)n(C2CC2)c(=S)[nH]c1=O)c1ccccc1O was read as Six1-Eya2 blk -83.0*, Eya2 phos inh 8.2%, GRP78 ERSR act -6.1% and CtBP-E1A blk -84.7*.
For O=C(N/N=C/c1c(O)n(Cc2ccc(F)cc2)c(=O)[nH]c1=O)c1ccccc1 the results were Six1-Eya2 blk -73.7*, Eya2 phos inh -17.8%, GRP78 ERSR act 4.7% and CtBP-E1A blk -80.6*.
Cc1c(N=Nc2c(O)n(-c3ccc(Br)cc3)c(=O)[nH]c2=O)c(=O)n(-c2ccccc2)n1C was read as Six1-Eya2 blk -92.1*, Eya2 phos inh 12.0%, GRP78 ERSR act -0.4% and CtBP-E1A blk -93.7*.
Screening COCCn1c(O)c(/C=N/NC(=O)CSC(=S)N2CCCC2)c(=O)[nH]c1=S returned Six1-Eya2 blk inconclusive, Eya2 phos inh 15.8%, GRP78 ERSR act -3.5% and CtBP-E1A blk -76.0*.
Screening CCCCn1c(O)c(/C=N/NC(=O)c2ccncc2)c(=O)[nH]c1=S returned Six1-Eya2 blk -84.9*, Eya2 phos inh 14.9%, GRP78 ERSR act 0.2% and CtBP-E1A blk -29.3.
For CC(C)Oc1cccc(NC(=O)c2ccccc2C(F)(F)F)c1 the results were GRP78 ERSR act -2.6%.
O=C1NC(=S)N(c2ccc(F)cc2)C(=O)/C1=C\c1ccoc1 was read as Six1-Eya2 blk -72.3*, Eya2 phos inh 5.4%, GRP78 ERSR act -8.0% and CtBP-E1A blk -9.4.
`Cc1cccc(-n2c(O)c(/C=N/Nc3nc4c(c(=O)n(C)c(=O)n4C)n3C)c(=O)[nH]c2=S)c1` gave Six1-Eya2 blk -89.6*, Eya2 phos inh -14.1%, GRP78 ERSR act -3.7% and CtBP-E1A blk -73.1*.
Screening CCCCCCC(=O)N/N=C/c1c(O)n(CCCC)c(=S)[nH]c1=O returned Six1-Eya2 blk inconclusive, Eya2 phos inh -1.4%, GRP78 ERSR act -4.7% and CtBP-E1A blk inconclusive.
NC(=O)c1ccc(N=Nc2c(O)[nH]c(=O)[nH]c2=O)cc1 was read as Eya2 phos inh -19.7%.
For Cn1c(O)c(/C=N/NC(=O)c2ccncc2)c(=O)[nH]c1=S the results were Six1-Eya2 blk -14.3, Eya2 phos inh 0.3% and GRP78 ERSR act 4.9%.
For CCCCC(=O)N/N=C/c1c(O)n(Cc2ccc(F)cc2)c(=O)[nH]c1=O the results were Six1-Eya2 blk -68.2*, Eya2 phos inh 8.0%, GRP78 ERSR act -2.7% and CtBP-E1A blk inconclusive.
For ClCCN(CCCl)/C(=C\c1ccccc1)c1ccnc2ccccc12 the results were GRP78 ERSR act 1.5%.
For CCCCC(=O)N/N=C/c1c(O)n(CC)c(=S)[nH]c1=O the results were Six1-Eya2 blk -78.3*, Eya2 phos inh 5.7%, GRP78 ERSR act -1.2% and CtBP-E1A blk -0.3.
CC(=O)Oc1c2c(c(CC=C(C)C)c3c1C(=O)C1=CC4CC5C(C)(C)OC(C/C=C(\C)C(=O)O)(C4=O)[C@]15O3)OC(C)(CCC=C(C)C)C=C2 (some centres undefined) was read as GRP78 ERSR act -11.4%.
`NC1CCCC[C@@H]1N` (some centres undefined) gave GRP78 ERSR act -4.7%.
Screening Cc1nc2c(=O)n(C)c(=O)nc-2n(C)n1 returned Six1-Eya2 blk -19.7, Eya2 phos inh 35.5µM*, GRP78 ERSR act -14.5% and CtBP-E1A blk -3.3.
For Cn1c(=O)c2c(nc(N/N=C/c3c(O)n(C4CCCCC4)c(=S)[nH]c3=O)n2C)n(C)c1=O the results were Six1-Eya2 blk -81.2*, Eya2 phos inh inconclusive, GRP78 ERSR act -2.9% and CtBP-E1A blk inconclusive.
For Oc1ccc2c3c1OC1C(O)C=CC4[C@@H](C2)NCC[C@]314 (some centres undefined) the results were GRP78 ERSR act -0.6%.
`O=C(N/N=C/c1c(O)n(-c2ccccc2)c(=O)[nH]c1=O)c1ccncc1` gave Six1-Eya2 blk inconclusive, Eya2 phos inh 1.0%, GRP78 ERSR act 1.5% and CtBP-E1A blk -17.6.
For ClC1=C(Cl)[C@]2(Cl)[C@@H]3[C@@H]4C[C@@H]([C@H]5O[C@@H]45)[C@@H]3[C@@]1(Cl)C2(Cl)Cl the results were GRP78 ERSR act -4.1%.
For COc1cc(CC(C)N)cc2c1OCO2 (centres undefined) the results were GRP78 ERSR act 1.0%.
`CC(=Nc1c(C)n(C)n(-c2ccccc2)c1=O)c1c(O)n(Cc2ccccc2)c(=O)[nH]c1=O` gave Six1-Eya2 blk 18.5, Eya2 phos inh -26.8%, GRP78 ERSR act -1.0% and CtBP-E1A blk -11.8.
Screening CC(=O)OC1CC(OC2C(O)CC(OC3C(O)CC(O[C@H]4CC[C@]5(C)C6CC[C@]7(C)[C@@H](C8=CC(=O)OC8)[C@@H](O)C[C@]7(O)[C@@H]6CC[C@@H]5C4)OC3C)OC2C)OC(C)C1OC1OC(CO)C(O)C(O)C1O (some centres undefined) returned GRP78 ERSR act -6.9%.
Screening C=CCn1c(O)c(/C=N/NC(=O)c2ccncc2)c(=O)[nH]c1=O returned Six1-Eya2 blk inconclusive, Eya2 phos inh inconclusive, GRP78 ERSR act -3.0% and CtBP-E1A blk -19.5.
For Cc1ccccc1-n1c(O)c(/C=N/Nc2nc3c(c(=O)n(C)c(=O)n3C)n2C)c(=O)[nH]c1=S the results were Six1-Eya2 blk -67.9*, Eya2 phos inh 1.4%, GRP78 ERSR act -3.3% and CtBP-E1A blk -78.0*.
For Cc1c(N=Cc2c(O)n(C)c(=O)[nH]c2=O)c(=O)n(-c2ccccc2)n1C the results were Six1-Eya2 blk 5.4, Eya2 phos inh 6.8% and GRP78 ERSR act -4.1%.
Screening Cc1ccccc1-n1c(O)c(/C=N/NC(=O)c2ccccc2O)c(=O)[nH]c1=S returned Six1-Eya2 blk -91.7*, Eya2 phos inh 0.0%, GRP78 ERSR act -3.2% and CtBP-E1A blk -101.3*.
